Source: PubChem BioAssay (Tox21)
Inconclusive results are not listed. Entries that show only a call come without a potency. Activity calls are given as the source filed them. The call rests on the fitted dose curve; in most records, active means well fitted cell-killing curve with a large enough effect in the repeat runs; inconclusive means weak or mixed curves, or effect the other way; inactive means no such curve, though single readings can be large or run the other way.

experiment: qHTS assay to identify small molecule antagonists of the progesterone receptor (PR) signaling pathway - cell viability counter screen (AID 1346798); settings: PR-UAS-bla HEK293T viability, CellTiter-Glo luminescence, 16 h; series mostly up to 92.4 µM; further: nearly all actives have a fitted effect of over 50% in size
Excerpt: National Center for Advancing Translational Sciences [NCATS]
NIH Chemical Genomics Center [NCGC]
U.S. Environmental Protection Agency [EPA]
National Institutes of Environmental Health Sciences [NIEHS]
National Toxicology Program [NTP]
U.S. Food and Drug Administration [FDA]
Progesterone receptor (PR), a nuclear hormone receptor, plays an important role in development, metabolic homeostasis and reproduction. It is activated by the steroid hormone progesterone. Endocrine disrupting chemicals (EDCs) and their interactions with steroid hormone receptors like PR causes disruption of normal endocrine function. To identify the compounds that inhibit PR signaling, a PR-UAS-bla GripTite cell line i.e. PR-UAS-bla HEK293T (Invitrogen, Carlsbad, CA, USA) containing a beta-lactamase reporter gene under the control of an UAS response element was used to screen Tox21 10K compound library. The cytotoxicity of the Tox21 compound library against the PR-bla cell line was tested in parallel by measuring the cell viability using CellTiter-Glo assay in the same wells.
Tox21 Assay Protocol Summary:
PR-UAS-bla HEK293T cells were dispensed at 3,000 cells/4 uL of assay medium containing 2% charcoal stripped FBS per well into black wall/clear-bottom 1536-well plates using a Multidrop Combi (ThermoFisher Scientific, Waltham, MA) dispenser. After the assay plates were incubated at a 37C and 5% CO2 for 4 hr, 23 nL of compounds dissolved in DMSO, positive controls or DMSO only was transferred to the assay plate by a Pintool station (Kalypsys, San Diego, CA), followed by addition of 1 uL of R5020 in assay medium using a Flying Reagent Dispenser (FRD, Aurora Discovery, San Diego, CA). The plates were incubated at 37C and 5% CO2 for 16 hr. Then 1 uL of LiveBLAzer B/G FRET substrate was added using a Flying Reagent Dispenser, the plates were incubated at room temperature for 2 hours, and fluorescence intensity was measured by an Envision plate reader (PerkinElmer, Shelton, CT). For cell viability readout that measures cytotoxicity, 4 uL/well of CellTiter-Glo reagent was added into the assay plates using a FRD. After 30 min incubation at room temperature, the luminescence intensity in the plates was measured using a ViewLux (PerkinElmer) plate reader.

| Compound | Potency | activity change, negative = cytotoxicity |
| --- | --- | --- |
| CCCCCCCCCCCCCCCCCCO | inactive | – |
| CCOc1c(N2CCOCC2)cnn(C)c1=O | inactive | – |
| N[C@H](C(=O)O)[C@@H](O)c1ccc(O)c(O)c1 | inactive | – |
| CCOc1ccccc1OCC | inactive | – |
| CC1=CCC(O)(C(C)C)CC1 (stereo not given) | inactive | – |
| CCC(C)(CCCC(C)C)OC(C)=O (stereo not given) | inactive | – |
| C[N+]1(C)[C@@H]2CC(OC(=O)[C@H](CO)c3ccccc3)C[C@H]1[C@@H]1O[C@@H]12 (stereo not given in full) | inactive | – |
| C=CC(=O)OCCCl | inactive | – |
| NC(=O)Cc1cccc2ccccc12 | inactive | – |
| CC(C)C[C@@H](N)C(=O)O | – | -9.21% [at 18.9 µM] (inactive) |
| c1ccc2sc(SN3CCOCC3)nc2c1 | inactive | – |
| C=CCOCC(O)CO (stereo not given) | inactive | – |
| C=COC(=O)C(C)(CC)CCC(C)C (stereo not given) | inactive | – |
| CCN1CCOCC1 | inactive | – |
| COc1cc(C(=O)NCc2ccc(OCCN(C)C)cc2)cc(OC)c1OC | inactive | – |
| CC1(C)[C@@H]2CC[C@@]1(C)[C@H](O)C2 | inactive | – |
| CCOC(=O)C1=NOC(c2ccccc2)(c2ccccc2)C1 | inactive | – |
| CCCCCCCCCC[N+](C)(C)[O-] | inactive | – |
| Cc1ccc(-c2ncc(Cl)cc2-c2ccc(S(C)(=O)=O)cc2)cn1 | inactive | – |
| CC(=O)Oc1cccc(C)c1 | inactive | – |

| Compound | Potency | activity change, negative = cytotoxicity |
| --- | --- | --- |
| CCCC(C)C(=O)OCC (stereo not given) | inactive | – |
| CC[N+](CC)(CC)CCOc1cccc(OCC[N+](CC)(CC)CC)c1OCC[N+](CC)(CC)CC | inactive | – |
| NCCCC[C@H](N[C@@H](CCc1ccccc1)C(=O)O)C(=O)N1CCC[C@H]1C(=O)O | inactive | – |
| NS(=O)(=O)Cc1noc2ccccc12 | inactive | – |
| O=C(O)CNC(=O)c1ccccc1 | inactive | – |
| CCC(C(=O)NC(=O)NC(C)=O)c1ccccc1 (stereo not given) | inactive | – |
| CCCCCCCCCCCCSC | inactive | – |
| CC(C)=CCC/C(C)=C/C#N | inactive | – |
| CN(C)C(=O)Oc1ccc[n+](C)c1 | inactive | – |
| CCCCS(=O)(=O)N[C@@H](Cc1ccc(OCCCCC2CCNCC2)cc1)C(=O)O | inactive | – |
| CCN(CC#N)c1cccc(C)c1 | inactive | – |
| O=C(c1ccccc1O)c1ccccc1O | inactive | – |
| CC(C)(C#N)Nc1nc(Cl)nc(NC2CC2)n1 | inactive | – |
| COc1ccnc(CS(=O)c2nc3cc(OC(F)F)ccc3[nH]2)c1OC (stereo not given) | inactive | – |
| CCCCCC(C)N (stereo not given) | inactive | – |
| CC(=O)C1CCCCC1=O (stereo not given) | inactive | – |
| CCOc1ccc2nc(S(N)(=O)=O)sc2c1 | inactive | – |
| C1CCC2(CCCCO2)OC1 | inactive | – |
| CC1CCC(CO)CC1 (stereo not given) | inactive | – |
| C[C@H]1[C@H](NC(=O)/C(=N/OC(C)(C)C(=O)O)c2csc(N)n2)C(=O)N1S(=O)(=O)O (stereo in doubt) | inactive | – |
